Assay results taken from PubChem BioAssay (EPA / NIEHS).
Activity calls are given as the source filed them. How the source made its calls: active means hit-call score of the fitted dose curve at least 0.9, where 1 is the maximum; inactive means score below 0.9.

What was measured:
Settings in all cases: actives raise or lower the signal
[1] = CEETOX_H295R_OHPREG_noMTC: CeeTox H295R High-throughput Steroidogenesis Assay for OH-Pregnenolone (OHPREG), maximum tolerated concentration (MTC) filtered results only (AID 2283912)
Method: CEETOX_H295R is a cell-based, multiplexed-readout assay that uses H295R, a human adrenal gland cell line, with measurements taken at 48 hours after chemical dosing in a 96-well plate.CEETOX_H295R_OHPREG_noMTC is one of 12 assay component(s) measured or calculated from the CEETOX_H295R assay (11 hormones and 1 viability assay). It is designed to make measurements of hormone induction, a form of inducible reporter, as detected with absorbance signals by HPLC-MS-MS technology. The concentrations for these components have not been pre-filtered for the maximum tolerated concentration (MTC) based on the MTT assay (_noMTC).Data from the assay component CEETOX_H295R_OHPREG_noMTC was analyzed into 1 assay endpoint. This assay endpoint, CEETOX_H295R_OHPREG_noMTC, was analyzed with bidirectional fitting relative to DMSO as the negative control and baseline of activity. […]
Cell culture and media preparation procedures were conducted in accordance with OECD Test No. 456 guidelines, with minor modifications. […] For steroid quantification, media samples were shipped to OpAns, LLC (Durham, NC) on dry ice, and samples were thawed to room temperature prior to liquid-liquid extraction. […] Steroid hormones were separated by HPLC, eluted using a reverse phase C18 gradient with electrospray positive ionization, followed by quantification by tandem mass spectrometry (MS/MS). Data were acquired on a MassHunter Workstation Acquisition version B03.01 (Agilent Technologies, Inc.) and processed using MassHunter Quantitative Analysis for QQQ. Accuracy was determined for each hormone analyte from 3 standards to determine upper and lower limits of quantification (ULOQ and LLOQ, respectively) using a 7-point standard curve. Precision and accuracy of the extraction and quantification methods were calculated as the percent relative standard deviation (%RSD) of the spiked standards and percent spiked standard recovered, respectively. […] Test medium was removed following chemical exposure, and cell viability was evaluated in the same wells by MTT. […]

[2] = CEETOX_H295R_OHPROG_noMTC: CeeTox H295R High-throughput Steroidogenesis Assay for OH-Progesterone (OHPROG), maximum tolerated concentration (MTC) filtered results only (AID 2283914)
Procedure, shortened: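 H295R cells prestimulated 48 h with 10 uM forskolin, then exposed 48 h to chemical (0.1% DMSO final). 17alpha-hydroxyprogesterone in medium quantified by HPLC-MS/MS after MTBE extraction; bidirectional fitting versus DMSO, concentrations not MTC-filtered.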

[3] = CEETOX_H295R_CORTISOL_noMTC: CeeTox H295R High-throughput Steroidogenesis Assay for Cortisol, maximum tolerated concentration (MTC) filtered results only (AID 2283916)
Procedure, shortened: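 H295R human adrenal cells prestimulated 48 h with 10 uM forskolin, then exposed 48 h to chemical in 0.1% DMSO; cortisol in medium quantified by HPLC-MS/MS; bidirectional fit vs DMSO baseline, concentrations not MTT-filtered for MTC.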

[4] = CEETOX_H295R_CORTIC_noMTC: CeeTox H295R High-throughput Steroidogenesis Assay for Corticosterone (CORTIC), maximum tolerated concentration (MTC) filtered results only (AID 2283917)
Procedure, shortened: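 H295R adrenal cells pre-stimulated 48 h with 10 uM forskolin, then exposed 48 h to chemical in 0.1% DMSO; corticosterone in medium quantified by HPLC-MS/MS, fitted bidirectionally versus DMSO without MTT-based concentration filtering.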

[5] = CEETOX_H295R_DOC_noMTC: CeeTox H295R High-throughput Steroidogenesis Assay for DOC, maximum tolerated concentration (MTC) filtered results only (AID 2283918)
Procedure, shortened: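 H295R cells prestimulated 48 h with 10 uM forskolin, then exposed 48 h to chemical in 0.1% DMSO. 11-Deoxycorticosterone in medium measured by MTBE extraction and HPLC-MS/MS; bidirectional fit vs DMSO, no MTC filter.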

[6] = CEETOX_H295R_ESTRADIOL_noMTC: CeeTox H295R High-throughput Steroidogenesis Assay for Estradiol, maximum tolerated concentration (MTC) filtered results only (AID 2283919)
Procedure, shortened: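 H295R human adrenal cells pre-stimulated 48 h with 10 uM forskolin, then exposed 48 h to chemical (0.1% DMSO final). Estradiol in medium measured by HPLC-MS/MS after MTBE extraction and dansyl derivatization; bidirectional fit versus DMSO, concentrations not MTT-filtered.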

[7] = CEETOX_H295R_PROG_noMTC: CeeTox H295R High-throughput Steroidogenesis Assay for Progesterone (PROG), maximum tolerated concentration (MTC) filtered results only (AID 2283920)
Procedure, shortened: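 H295R cells, prestimulated 48 h with 10 uM forskolin, exposed 48 h to chemical in 0.1% DMSO. Medium progesterone quantified by MTBE extraction and HPLC-MS/MS; bidirectional fit versus DMSO, concentrations not MTT-filtered.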

[8] = CEETOX_H295R_ESTRONE_noMTC: CeeTox H295R High-throughput Steroidogenesis Assay for Estrone, maximum tolerated concentration (MTC) filtered results only (AID 2283921)
Procedure, shortened: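 H295R cells prestimulated 48 h with 10 uM forskolin, then exposed 48 h to chemical in 0.1% DMSO; medium estrone measured by HPLC-MS/MS after MTBE extraction and dansyl derivatization, fitted bidirectionally versus DMSO without MTT-based MTC filtering.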

[9] = CEETOX_H295R_ANDR_noMTC: CeeTox H295R High-throughput Steroidogenesis Assay for Androstenedione (ANDR), maximum tolerated concentration (MTC) filtered results only (AID 2283915)
Procedure, shortened: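 H295R cells, passage 10 or below, prestimulated 48 h with 10 uM forskolin, then exposed 48 h to chemical in 0.1% DMSO. Medium androstenedione extracted with MTBE, quantified by HPLC-MS/MS; concentrations not MTC-filtered; bidirectional fit versus DMSO.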

[10] = CEETOX_H295R_TESTO_noMTC: CeeTox H295R High-throughput Steroidogenesis Assay for Testosterone (TESTO), maximum tolerated concentration (MTC) filtered results only (AID 2283924)
Procedure, shortened: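 H295R cells prestimulated 48 h with 10 uM forskolin, then exposed 48 h to chemicals in 0.1% DMSO final. Testosterone in medium quantified by MTBE extraction and HPLC-MS/MS; bidirectional fit versus DMSO, concentrations […] filtered by MTT-based maximum tolerated concentration.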

SMILES	outcome [1]	outcome [2]	outcome [3]	outcome [4]	outcome [5]	outcome [6]	outcome [7]	outcome [8]	AC50 [1]	AC50 [2]	AC50 [9]	AC50 [3]	AC50 [4]	AC50 [5]	AC50 [7]	AC50 [10]
c1ccc2cc3ccccc3cc2c1	inactive	inactive	inactive	inactive	inactive	inactive	inactive	inactive								
Cc1nc(-c2ccccn2)ncc1C(=O)Nn1cc(C)c2cc(F)ccc21						inactive		inactive	4.1 µM (active)	8.28 µM (active)	22.5 µM (active)	12.7 µM (active)	9.57 µM (active)	5.19 µM (active)	3.34 µM (active)	11.5 µM (active)
O=S(=O)(O)c1ccc(N=Nc2c(O)ccc3cc(S(=O)(=O)O)ccc23)cc1	inactive	inactive	inactive	inactive	inactive		inactive									
